# PubChem BioAssay AID1159580 (chemical genetic matrix, 2015)
# In all, about 5,500 compounds went through this assay and about 2,000 (36%) were called active. Not shown: some 18% with an inconclusive outcome. This is one part of the list. Unmarked numbers belong to inactive results. No stated cut-off is given here; in the data, active means normalized growth mostly below about 0.91 (no sharp cut-off); inconclusive means no clear call, values can overlap the other calls; inactive means mostly above about 0.92.
# Assay: chemical genetic growth profiling, strain panel (AID 1159580);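 further: tested at 20 µM; growth read once vehicle control cultures reached saturation at 30 °C; 1 = growth at the plate median or of vehicle wells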
# Settings: S. cerevisiae deletion strains, growth OD
# [1] = locus YAL040C, strain CLN3, stronger effect = lower value
# [2] = locus YCL061C, strain MRC1 (second series), stronger effect = lower value
# [3] = locus YDR363W, strain ESC2, stronger effect = lower value
# [4] = locus YER002W, strain NOP16, stronger effect = lower value
# [5] = locus YGR078C, strain PAC10, stronger effect = lower value
# [6] = locus YNL175C, strain NOP13, stronger effect = lower value
# [7] = locus YNL197C, strain WHI3, stronger effect = lower value
# [8] = locus YNL224C, strain SQS1, stronger effect = lower value
# [9] = locus YOR083W, strain WHI5 (second series), stronger effect = lower value
# [10] = locus YPL241C, strain CIN2, stronger effect = lower value
structure (smiles),measurement,setting,value
O=c1[nH]c2ccccc2n1CCCN1CCC(n2c(=O)[nH]c3cc(Cl)ccc32)CC1,normalized growth,"locus YAL013W, strain DEP1, stronger effect = lower value",0.982
same,normalized growth,"locus YAL021C, strain ccr4, stronger effect = lower value",0.982
same,normalized growth,"locus YAL026C, strain drs2, stronger effect = lower value",1.01
same,normalized growth,"locus YAL030W, strain snc1, stronger effect = lower value",0.991
same,normalized growth,[1],1
same,normalized growth,"locus YBL061C, strain skt5, stronger effect = lower value",0.981
same,normalized growth,"locus YBR009C, strain hhf1, stronger effect = lower value",0.967
same,normalized growth,"locus YBR023C, strain chs3, stronger effect = lower value",0.982
same,normalized growth,"locus YBR171W, strain sec66, stronger effect = lower value",0.979
same,normalized growth,"locus YBR231C, strain swc5, stronger effect = lower value",0.945
same,normalized growth,"locus YBR279W, strain paf1, stronger effect = lower value",0.992
same,normalized growth,"locus YCL011C, strain gbp2, stronger effect = lower value",0.987
same,normalized growth,"locus YCL016C, strain dcc1, stronger effect = lower value",0.989
same,normalized growth,[2],1.01
same,normalized growth,"locus YCL069W, strain vba3, stronger effect = lower value",0.978
same,normalized growth,"locus YCR088W, strain abp1, stronger effect = lower value",0.983
same,normalized growth,"locus YDL005C, strain med2, stronger effect = lower value",0.971
same,normalized growth,"locus YDL040C, strain nat1, stronger effect = lower value",0.959
same,normalized growth,"locus YDR001C, strain nth1, stronger effect = lower value",0.969
same,normalized growth,"locus YDR069C, strain doa4, stronger effect = lower value",0.971
same,normalized growth,"locus YDR137W, strain rgp1, stronger effect = lower value",1.05
same,normalized growth,"locus YDR159W, strain sac3, stronger effect = lower value",0.956
same,normalized growth,"locus YDR195W, strain ref2",0.979
same,normalized growth,"locus YDR297W, strain sur2, stronger effect = lower value",0.984
same,normalized growth,"locus YDR334W, strain swr1, stronger effect = lower value",0.976
same,normalized growth,"locus YDR335W, strain msn5, stronger effect = lower value",0.961
same,normalized growth,[3],1
same,normalized growth,"locus YDR392W, strain spt3, stronger effect = lower value",0.942
same,normalized growth,"locus YEL003W, strain gim4, stronger effect = lower value",0.976
same,normalized growth,"locus YEL037C, strain rad23, stronger effect = lower value",0.974
same,normalized growth,"locus YEL061C, strain CIN8 (second series), stronger effect = lower value",0.98
same,normalized growth,[4],0.997
same,normalized growth,"locus YER015W, strain faa2, stronger effect = lower value",0.976
same,normalized growth,"locus YER016W, strain bim1, stronger effect = lower value",1
same,normalized growth,"locus YER111C, strain swi4, stronger effect = lower value",0.976
same,normalized growth,"locus YER155C, strain BEM2 (second series), stronger effect = lower value",0.863 (active)
same,normalized growth,"locus YFR010W, strain ubp6, stronger effect = lower value",0.951
same,normalized growth,"locus YGL167C, strain pmr1, stronger effect = lower value",0.964
same,normalized growth,"locus YGL173C, strain kem1, stronger effect = lower value",0.964
same,normalized growth,"locus YGL227W, strain vid30, stronger effect = lower value",0.972
same,normalized growth,"locus YGL240W, strain doc1, stronger effect = lower value",0.927
same,normalized growth,"locus YGL253W, strain hxk2, stronger effect = lower value",1.01
same,normalized growth,[5],1.01
same,normalized growth,"locus YGR229C, strain SMI1, stronger effect = lower value",1.01
same,normalized growth,"locus YHR013C, strain ard1, stronger effect = lower value",0.965
same,normalized growth,"locus YHR027C, strain rpn1, stronger effect = lower value",0.997
same,normalized growth,"locus YHR030C, strain SLT2, stronger effect = lower value",1.02
same,normalized growth,"locus YHR079C, strain IRE1, stronger effect = lower value",0.994
same,normalized growth,"locus YHR142W, strain chs7, stronger effect = lower value",0.981
same,normalized growth,"locus YJL092W, strain hpr5, stronger effect = lower value",0.965
same,normalized growth,"locus YJL095W, strain BCK1 (second series), stronger effect = lower value",0.982
same,normalized growth,"locus YJL095W, strain BCK1, stronger effect = lower value",0.997
same,normalized growth,"locus YJL115W, strain asf1, stronger effect = lower value",0.994
same,normalized growth,"locus YJL129C, strain trk1, stronger effect = lower value",0.916
same,normalized growth,"locus YJL154C, strain vps35, stronger effect = lower value",0.958
same,normalized growth,"locus YJL164C, strain tpk1, stronger effect = lower value",0.997
same,normalized growth,"locus YJL166W, strain qcr8, stronger effect = lower value",0.929
same,normalized growth,"locus YJL187C, strain SWE1, stronger effect = lower value",0.978
same,normalized growth,"locus YJR066W, strain TOR1, stronger effect = lower value",0.932
same,normalized growth,"locus YKL160W, strain elf1, stronger effect = lower value",0.964
same,normalized growth,"locus YKR026C, strain gcn3, stronger effect = lower value",0.982
same,normalized growth,"locus YKR091W, strain srl3, stronger effect = lower value",0.984
same,normalized growth,"locus YLL001W, strain dnm1, stronger effect = lower value",0.917
same,normalized growth,"locus YLL026W, stronger effect = lower value",0.969
same,normalized growth,"locus YLL041C, strain sdh2, stronger effect = lower value",0.988
same,normalized growth,"locus YLR027C, strain aat2, stronger effect = lower value",0.972
same,normalized growth,"locus YLR113W, strain HOG1, stronger effect = lower value",1
same,normalized growth,"locus YLR221C, strain rsa3, stronger effect = lower value",1.01
same,normalized growth,"locus YLR258W, strain gsy2, stronger effect = lower value",0.998
same,normalized growth,"locus YLR262C, strain YPT6 (second series), stronger effect = lower value",0.999
same,normalized growth,"locus YLR320W, strain mms22, stronger effect = lower value",1
same,normalized growth,"locus YLR342W, strain FKS1, stronger effect = lower value",0.933
same,normalized growth,"locus YLR357W, strain rsc2, stronger effect = lower value",0.937
same,normalized growth,"locus YLR370C, strain arc18, stronger effect = lower value",0.966
same,normalized growth,"locus YLR384C, strain iki3, stronger effect = lower value",0.978
same,normalized growth,"locus YML120C, strain ndi1, stronger effect = lower value",0.962
same,normalized growth,"locus YMR058W, strain fet3, stronger effect = lower value",0.959
same,normalized growth,"locus YMR125W, strain sto1, stronger effect = lower value",1.02
same,normalized growth,"locus YMR129W, stronger effect = lower value",0.982
same,normalized growth,"locus YMR205C, strain PFK2, stronger effect = lower value",0.978
same,normalized growth,"locus YMR231W, strain pep5, stronger effect = lower value",0.977
same,normalized growth,"locus YMR307W, strain GAS1, stronger effect = lower value",0.992
same,normalized growth,"locus YNL071W, strain lat1, stronger effect = lower value",0.989
same,normalized growth,[6],1.01
same,normalized growth,"locus YNL183C, strain NPR1, stronger effect = lower value",0.955
same,normalized growth,[7],1.02
same,normalized growth,"locus YNL209W, strain ssb2, stronger effect = lower value",0.992
same,normalized growth,[8],1
same,normalized growth,"locus YNL248C, strain rpa49, stronger effect = lower value",0.996
same,normalized growth,"locus YNL322C, strain KRE1 (second series), stronger effect = lower value",0.975
same,normalized growth,"locus YNR049C, strain mso1, stronger effect = lower value",0.983
same,normalized growth,"locus YOR001W, strain rrp6, stronger effect = lower value",0.952
same,normalized growth,"locus YOR070C, strain gyp1, stronger effect = lower value",0.991
same,normalized growth,"locus YOR080W, strain dia2, stronger effect = lower value",0.96
same,normalized growth,[9],0.926
same,normalized growth,"locus YOR083W, strain WHI5, stronger effect = lower value",0.911
same,normalized growth,"locus YOR106W, strain vam3, stronger effect = lower value",0.927
same,normalized growth,"locus YOR231W, strain MKK1, stronger effect = lower value",1.01
same,normalized growth,"locus YOR265W, strain rbl2, stronger effect = lower value",0.986
same,normalized growth,"locus YOR270C, strain vph1, stronger effect = lower value",0.936
same,normalized growth,"locus YOR290C, strain snf2, stronger effect = lower value",0.988
same,normalized growth,"locus YPL051W, strain arl3, stronger effect = lower value",0.971
same,normalized growth,"locus YPL078C, strain atp4, stronger effect = lower value",0.926
same,normalized growth,"locus YPL106C, strain sse1, stronger effect = lower value",0.998
same,normalized growth,"locus YPL240C, strain hsp82, stronger effect = lower value",0.997
same,normalized growth,[10],1.01
same,normalized growth,"locus YPL256C, strain CLN2, stronger effect = lower value",0.995
O=C(OC1CCN(CCCl)CC1)C(c1ccccc1)c1ccccc1,normalized growth,[1],0.993
same,normalized growth,[2],0.988
same,normalized growth,"locus YDR150W, strain NUM1, stronger effect = lower value",0.986
same,normalized growth,[3],0.986
same,normalized growth,[4],1
same,normalized growth,[5],0.994
same,normalized growth,"locus YJR075W, strain HOC1, stronger effect = lower value",0.995
same,normalized growth,"locus YNL128W, strain TEP1, stronger effect = lower value",0.997
same,normalized growth,"locus YNL153C, strain GIM3, stronger effect = lower value",0.969
same,normalized growth,[6],1.01
same,normalized growth,[7],1.03
same,normalized growth,[8],0.99
same,normalized growth,[9],0.996
same,normalized growth,[10],0.99
